Laboratory results: PubChem BioAssay (NCI)
This is part of a sample that, as a whole, favours compounds with a hit. Of some 79,000 tested, about 15% had one in any assay. Active and inactive are the calls of the source. No stated cut-off is given here; in the data, active means growth inhibition above about 70%; inactive means the rest.

Experiment: NCI Yeast Anticancer Drug Screen. Data for the wt1 strain (AID 149);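 further: 0% = growth of vehicle-treated wt1 cultures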
Conditions: S. cerevisiae wt1 strain (SPY 50644) growth inhibition, stronger effect = higher value
Method: Growth inhibition of yeast strains with defined genetic alterations is measured as a screen for potential anti-cancer activity. Selected strains with alterations in DNA damage repair or cell cycle control were exposed to compounds and growth inhibition was measured relative to vehicle treated controls. The strain used in this assay is wt1

Measured: growth inhibition

CCOC(=O)C1N=[N+](c2ccccc2)C(=O)/C1=C\n1c(=S)[nH]c2ccc([N+](=O)[O-])cc21 (stereo not given)
inactive: at 1.2 µM 1% | at 3.7 µM 3% | at 11.0 µM 2% | at 33.0 µM 3% | at 100.0 µM 6%

CC1(C)CC(=O)C(/C=N/c2nc(-c3ccccc3)cs2)=C(O)C1
inactive: at 1.2 µM 2% | at 3.7 µM 2% | at 11.0 µM 6% | at 33.0 µM 22% | at 100.0 µM 54%

CCOc1ccc(NC(=O)C2=C(C)NC(C)=C(C(=O)Nc3ccc(OCC)cc3)C2c2cccc([N+](=O)[O-])c2)cc1
inactive: at 1.2 µM 1% | at 3.7 µM -3% | at 11.0 µM -5% | at 33.0 µM -28%
active: at 100.0 µM 79%

O=P(NC1CCCCC1)(OCc1ccccc1)OCc1ccccc1
inactive: at 1.2 µM 0% | at 3.7 µM 3% | at 11.0 µM 0% | at 33.0 µM 3% | at 100.0 µM 7%

Clc1ccc(NCNC2Nc3ccccc3N2)cc1Cl
active: at 33.0 µM 81% | at 100.0 µM 99%
inactive: at 1.2 µM 2% | at 3.7 µM 7% | at 11.0 µM 8%

Cc1ccc(Cl)cc1NC(=O)OCCN(C)C(=O)Nc1cc(Cl)ccc1C
inactive: at 1.2 µM -30% | at 3.7 µM -35% | at 11.0 µM -38% | at 33.0 µM -30% | at 100.0 µM 34%

Cc1ccc(CC2(OCCN(C)C)CCC(C(C)(C)C)CC2)cc1 (stereo not given)
active: at 100.0 µM 99%
inactive: at 1.2 µM 9% | at 3.7 µM 12% | at 11.0 µM -5% | at 33.0 µM 9%

Cc1cc(S(=O)(=O)Nc2nnc3cnc4ccccc4n23)c(S)cc1Cl
inactive: at 1.2 µM -1% | at 3.7 µM -3% | at 11.0 µM 4% | at 33.0 µM 11% | at 100.0 µM 28%
